Source: PubChem
A selection: hits, their analogues and other compounds. The true share with any hit is near 6%.
D1 antagonist = human D1 dopamine receptor antagonism. P21728. HEK293 TREx D1 cells, calcium flux, dopamine EC80; hits give low values. activity change, negative = inhibition, % at 10 µM. hit rate 3.2% among 360,000; in the data active means activity change below about -30%; further: on the % scale 0 is the no-effect control and ±100 the full control effect
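Tetracycline-induced HEK293 T-REx cells with force-coupled D1 receptor were loaded with a no-wash calcium dye. Compound was added after a 10 s baseline and read kinetically for 180 s; EC80 dopamine was then added and calcium flux followed another 180 s.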
D3 ag = activates the human D3 dopamine receptor | max activation, % | P35462 | D3R DiscoveRx beta-arrestin cells, luminescence, 90 min | AID 652048 | hit rate 0.58% among 410,000; in the data active means max activation above about 30%; further: 0% is about no effect
Target sequence (P35462 whole entry, looked up): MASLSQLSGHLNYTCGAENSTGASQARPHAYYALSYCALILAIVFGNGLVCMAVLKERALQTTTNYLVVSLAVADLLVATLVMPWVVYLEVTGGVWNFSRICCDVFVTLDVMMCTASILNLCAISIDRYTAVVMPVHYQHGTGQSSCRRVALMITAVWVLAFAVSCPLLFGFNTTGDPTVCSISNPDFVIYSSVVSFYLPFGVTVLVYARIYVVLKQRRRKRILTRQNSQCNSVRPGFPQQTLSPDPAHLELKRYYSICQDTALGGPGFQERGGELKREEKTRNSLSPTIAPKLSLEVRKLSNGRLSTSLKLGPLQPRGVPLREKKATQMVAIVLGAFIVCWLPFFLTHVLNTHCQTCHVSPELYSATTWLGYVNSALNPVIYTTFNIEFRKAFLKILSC
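Agonist mode: compounds and dopamine controls were applied to plated cells for 90 min at 37 degrees C after an overnight attachment at 1500 cells/well. Luminescent read-out followed 30 - 60 minutes at room temperature with DiscoveRx detection reagent.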
D1 agonist = agonists of human D1 dopamine receptor. P21728. HEK293 T-REx D1 cells, calcium flux, agonist mode. activation, % at 2 µM. hit rate 1% among 360,000. AID 504660; in the data active means activation above about 30%; further: 0% is about no effect
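Agonism was scored from calcium flux recorded over 180 s (1 read/s) after pintool compound addition, following a 10-cycle baseline. Cells were inducible force-coupled HEK293 TREx D1, plated overnight at 30 C and loaded with no-wash calcium dye.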
DRD3 antagonist = D3 dopamine receptor (human) antagonism; D3R cells, DiscoveRx beta-arrestin luminescence, antagonist mode; hits give low values; max response, negative = inhibition, %; hit rate 2.5% among 360,000; AID 652054; in the data active means max response below about -50%; inconclusive means no clear call, values can overlap the other calls; further: on the % scale 0 is the no-effect control and ±100 the full control effect
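Cells expressing the human receptor were seeded at 1500 cells/well, incubated overnight at 37 degrees C in 5% CO2, then exposed to library compounds with dopamine controls for 90 minutes at 37 degrees C before luminescent detection.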
D1 PAM = enhances dopamine response at the human D1 receptor | HEK293 TREx D1 cells, calcium flux, dopamine EC20 potentiation | hit rate 0.036% among 360,000 | potentiation, % at 10 µM | P21728; in the data active means potentiation above about 30%; further: 0% is about no effect
* hit, by the source's call; ? = inconclusive; . = no result given; ! = a repeat was not active.

SMILES	D1 antagonist	D3 ag	D1 agonist	DRD3 antagonist	D1 PAM
COC(=O)CSc1cccc2c1C(=O)CC2c1ccccc1 (centres undefined)	-33*	1	7	5	-5
CCc1nnc(SCc2cccc(Cl)c2)c2cc3sccc3n12	31	6	14	.	-1
CCc1ccc(Sc2cc(C(=O)NC(C)CC)c3ccccc3n2)cc1 (centres undefined)	-27	15	1	.	-1
O=C(COC(=O)C1CCC(N2C(=O)C3C4CCC(C4)C3C2=O)CC1)c1ccc(F)cc1 (centres undefined)	-35*	1	12	1	-9
CCCN1CCc2c(sc(NC(=S)NC(=O)c3ccccc3)c2C#N)C1	14	38*	45*	-4	2
Cc1cccc(CN2C(=O)c3ccccc3Sc3ccc(C(=O)NC4CCCCC4)cc32)c1	-11	-7	1	.	-2
CCCCN(C)CCNC(=O)c1cc2c(=O)n(C)c3ccccc3c2n1C	-1	-25	-1	.	1
CC(C)C(=O)Nc1ccc2nc(SCC(=O)N3CCCC3)sc2c1	7	12	1	.	0
CCN(CC)CCCNC(=O)C1c2ccccc2C(=O)N(C)C1c1ccc(OC)cc1 (centres undefined)	-9	-4	1	-52*	-4
O=c1[nH][nH]c(C(F)(F)F)c1C=Nc1ccccc1Cl	-28	5	4	?	-7
COc1ccc(CCNC(=O)Cn2c(=O)n(-c3ccc(OC)c(OC)c3)c(=O)c3ccccc32)cc1OC	9	0	0	.	1
COc1cccc(Oc2nnnn2-c2ccccc2)c1	2	1	1	14	0
CCOc1ccc(OCC(O)CNC2CCN(Cc3ccccc3)CC2)cc1 (centres undefined)	1	-5	22	?	2
O/C(=C\c1nc2ccccc2nc1/C=C(\O)c1ccccc1)c1ccccc1	-14	-5	0	-67*	-10
O=C1NC(=O)/C(=C/c2ccc(OS(=O)(=O)c3ccc(F)cc3F)cc2)N1	-31*	-10	6	-24	-1
c1ccc(-c2oc3ncnc(NCCCN4CCOCC4)c3c2-c2ccccc2)cc1	0	-2	3	-65*	2
CNc1snc(C)c1C(=O)OCC(=O)N(C)Cc1ccccc1	-43*	8	14	28	-7
CN(C)CCCN1c2ccc(O)cc2Sc2ccc(Cl)cc21	.	-8	.	-110*	.
Cc1ccc(NC(=O)c2ccc(Br)o2)c([N+](=O)[O-])c1	.	1	.	-14	.
COc1ccc(CNC(=O)c2cc3c(=O)n(C)c4ccccc4c3n2C)c(OC)c1	11	6	3	.	-3
COc1ccccc1NC(=O)c1sc2nc3n(c(=O)c2c1C)N=C(c1cccc(Br)c1)CS3	-12	-1	3	.	-3
O=C(O)CCNC(=O)/C(=C\C=C\c1ccccc1)NC(=O)c1ccccc1	1	2	4	13	-3
COc1ccc(OC)c(CCNC(=O)C(C)n2c(C)c3cnn(-c4ccccc4)c(=O)c3c2C)c1 (centres undefined)	-8	-14	-3	.	-1
Cc1ccccc1CNC(=O)Cn1c(=O)c2cccn2c2cccnc21	0	1	0	.	4
CC(=O)N1CCN(c2ccc(NCc3ccc(C)cc3)cc2)CC1	-7	1	6	24	-2
SMILES	D1 antagonist	D3 ag	D1 agonist	DRD3 antagonist	D1 PAM
C=CCOc1ccc(CNc2nccs2)cc1OCC	-4	8	-3	-54*	-3
Cc1ccc(-c2nc3sc(C(N)=O)c(N)c3c3c2CCCC3)cc1	-14	26	6	65	-8
COc1ccc(C2=C(Nc3ccc(Br)c(C)c3)c3ccccc3C2=O)cc1	12	1	1	.	3
CCCCNc1c(-c2ccc(OC)c(SC3CCCCC3)c2)nc2cnccn12	3	45*	3	259	5
COc1cc(NC(=O)c2cc([N+](=O)[O-])ccc2N2CCOCC2)ccc1NC(=O)c1ccco1	-20	-11	1	-10	-4
COc1ccc(NC(=O)COc2ccccc2)cc1NC(=O)c1ccco1	-37*	3	1	11	-6
CC(C)n1nnnc1-c1cc(Cl)cc(Cl)c1	1	5	-1	0	-2
FC(F)(F)c1ccc(C2Nc3cccc4cccc(c34)N2)cc1	-2	-3	7	-9	-6
CCN(Cc1ccccc1)S(=O)(=O)c1ccc(C(=O)N(CCCN(C)C)c2nc3ccc(F)cc3s2)cc1	-6	-19	5	-1	-7
COc1cc(C(=O)NC2CC3CCCC(C2)N3C2CC2)cc(OC)c1OC (centres undefined)	-30	-5	1	-11	-8
C/C(=N\Nc1nc2ccccc2[nH]1)c1ccc(C)o1	-52*	-8	3	11	-9
c1ccc(CNc2nc(NCc3ccccc3)c3sccc3n2)cc1	.	4	.	0	.
COc1ccc(C(=O)NCC(c2cccs2)S(=O)(=O)c2ccc(F)c(C)c2)cc1 (centres undefined)	1	9	0	.	-5
CCOCCc1nn2c(=O)cc(COC(=O)C3CCCCC3)nc2s1	8	9	1	.	3
CCC1Nc2ncnc(N3CCN(c4ccccc4)CC3)c2N(Cc2ccc(OC)cc2)C1=O (centres undefined)	-16	-56	1	-149*	-5
Cc1cccc(-c2ccc3ncnc(NCc4cccs4)c3c2)c1	-46*!	.	8	.	-10
Nc1nc(CN2CCN(Cc3ccccc3)CC2)nc(Nc2ccccc2)n1	-38*	-13	2	?	0
Cc1cccc(-c2nc3scc(CCNS(=O)(=O)c4ccc(Oc5ccccc5)cc4)n3n2)c1	.	3	5	.	-2
CCCc1nnc(NC(=O)c2cc(=O)c3ccccc3o2)s1	-15	8	0	.	0
COc1cccc(NC(=O)c2cc3c(=O)n(C)c4ccccc4c3n2C)c1	-3	3	1	.	-7
O=C1CC(NCc2ccc3c(c2)OCO3)C(=O)N1CCc1ccccc1 (centres undefined)	-11	-4	18	-5	-2
CCCCNC(=O)COC(=O)c1c2c(nc3ccccc13)/C(=C/c1cccs1)CC2	-1	69*	7	11	-5
Cc1ccc(Cn2cnc3sc4c(c3c2=O)CCC4)c(C)c1	8	-8	-1	-7	38*
CCOC(=O)C1CCCN(C(=O)c2cc3nc(-c4ccc5c(c4)OCO5)cc(C(F)(F)F)n3n2)C1 (centres undefined)	-11	120*	3	47	-4
CCNC(=O)C1(C)CCN1CCC(=O)c1ccc(Br)cc1 (centres undefined)	.	73*	.	0	.
COc1cccc(CN2CCN(CCc3ccccc3)C(CCO)C2)c1OC (centres undefined)	-9	-6	2	-9	-2
COc1cc(/C=N/n2c(-c3cc(C)[nH]n3)n[nH]c2=S)cc(OC)c1OC	3	-8	4	-51*	-1
CCCC/C(O)=C1\C(=O)CC(C)(C)CC1=Nc1ccc(OC)cc1	15	1	1	-2	-2
O=C(c1[nH]c2ccccc2c1Sc1ccc(Cl)cc1)N1CCCCC1	-12	-2	1	.	-1
COc1ccc(/C=C/C(=O)OCC(=O)Nc2ccc3[nH]c(=O)[nH]c3c2)cc1OC	-32*	4	2	34	-11
